The source made the active and inactive calls.
Assays:
[1] = E. coli DRC41 culture turbidity changes, primary screen, E. coli filamentation inducer project, strain DRC41, OD650, 48 h (AID 1152);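 also: E. coli MC1000 strain DRC41 lacking acrAB efflux pump and sulA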; settings: E. coli DRC41 (acrAB sulA), higher = more signal, called active from +8 up or from −8 down
[2] = small-molecule binders of probe aLefty1, primary screen, biochemical, small-molecule microarray, 635/667 nm fluorescence (AID 1153); settings: higher = more signal;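 also: score merges spot fluorescence with signal-to-noise ratio from the scanned slide images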
[3] = PSAC antagonists in infected red cells, primary screen, cell-based, P. falciparum Indochina, OD700, 1 h (AID 1154); settings: P. falciparum Indochina infected RBC osmotic lysis, higher = more signal, called active from +8 up or from −8 down
[4] = PSAC antagonists in infected red cells, primary screen, cell-based, P. falciparum Indochina, OD700, 2 h (AID 1155);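 also: lysis reports solute entry through the parasite surface anion channel PSAC; channel blockers reduce lysis of infected cells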; settings: P. falciparum Indochina infected erythrocytes, osmotic lysis OD700; higher = more signal, called active from +8 up or from −8 down
[5] = osmotic lysis modulators in infected erythrocytes, primary screen, PSAC antagonist project, cell-based, P. falciparum Indochina, OD700, 3 h (AID 1156); settings: higher = more signal, called active from +8 up or from −8 down
[6] = PSAC antagonists in infected red cells, primary screen, cell-based, P. falciparum Indochina, OD700, 18 h (AID 1157); settings: P. falciparum Indochina infected erythrocytes, osmotic lysis OD700, 18 h; higher = more signal, called active from +8 up or from −8 down
[7] = modulators of S6 phosphorylation in cells, primary screen, cell-based, A549, cytoblot, luminescence, serum-stimulated (AID 1158); settings: A549 phospho-S6 cytoblot, 5 h, higher = more signal;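 also: serum-stimulated A549 lung adenocarcinoma cells; signal is phosphorylated S6 detected by cytoblot immunostaining with HRP secondary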
[8] = target: NADPH oxidase 2 (Homo sapiens) (UniProt P04839); assay: NOX2-dependent H2O2 signal modulators, primary screen, NOX inhibitor project, cell-based, HEK293-NOX2, PMA-stimulated, Amplex Red fluorescence (AID 1159); settings: 45 min, higher = more signal, called active from +8 up or from −8 down; also: test concentration not given here
[9] = target: NADPH oxidase 4 (Homo sapiens) (UniProt Q9NPH5); assay: NOX4-dependent H2O2 signal modulators, primary screen, NOX inhibitor project, cell-based, HEK293-NOX4, tetracycline-induced, Amplex Red fluorescence (AID 1160); settings: 45 min, higher = more signal, called active from +8 up or from −8 down
[10] = target: NADPH oxidase 5 (Homo sapiens) (UniProt Q96PH1); assay: NOX5-dependent H2O2 signal modulators, primary screen, NOX inhibitor project, cell-based, HEK293-NOX5, Amplex Red fluorescence (AID 1161); settings: HEK293-NOX5, ionomycin, 45 min, higher = more signal
[11] = A549 cell viability effects, profiling panel, calcein-AM fluorescence, 48 h, basal (AID 1162); settings: higher = more signal; also: test concentration not given here
[12] = adipocyte viability effects, profiling panel, cell-based, 3T3-L1 adipocytes, calcein-AM fluorescence, 48 h, basal (AID 1163); settings: 3T3-L1 adipocytes viability, higher = more signal; also: test concentration not given here
[13] = HepG2 cell viability effects, profiling panel, calcein-AM fluorescence, 48 h, basal (AID 1164); settings: higher = more signal; also: test concentration not given here
[14] = MM1S cell viability effects, profiling panel, calcein-AM fluorescence, 48 h, basal (AID 1165); settings: higher = more signal;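 also: viability of MM1S multiple myeloma cells under basal unstimulated conditions; test concentration not given here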
[15] = basal RPMI8226 viability, no added stimulus, profiling panel, cell-based, calcein-AM fluorescence, 48 h, PK04 Diversity Set (AID 1166); settings: RPMI8226 myeloma viability, higher = more signal;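 also: cells grown under basal conditions without added stimulus; test concentration not given here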
[16] = basal HepG2 mitochondrial membrane potential changes, profiling panel, cell-based, JC-1 fluorescence, 24 h, 100 nL compound (AID 1167); settings: higher = more signal; also: test concentration not given here
[17] = basal 3T3-L1 adipocyte mitochondrial potential changes, profiling panel, cell-based, JC-1 fluorescence, 3T3-L1 adipocytes, 24 h, 100 nL compound (AID 1168); settings: JC-1 mitochondrial fluorescence, higher = more signal, called active from +8 up or from −8 down; also: test concentration not given here
[18] = basal RPMI8226 mitochondrial membrane potential changes, profiling panel, cell-based, JC-1 fluorescence, 24 h, 100 nL compound (AID 1169); settings: RPMI8226 myeloma, JC-1 mitochondrial potential fluorescence, higher = more signal; also: test concentration not given here
[19] = basal MM1S mitochondrial membrane potential changes, profiling panel, cell-based, JC-1 fluorescence, 24 h, 100 nL compound (AID 1170); settings: higher = more signal; also: test concentration not given here
[20] = A549 lung cancer cell viability effects, profiling panel, resazurin fluorescence, 24 h, PK04 Diversity Set (AID 1171); settings: higher = more signal, called active from +8 up or from −8 down; also: test concentration not given here

Chain of NADPH oxidase 5 (Homo sapiens) (Q96PH1 whole entry, looked up): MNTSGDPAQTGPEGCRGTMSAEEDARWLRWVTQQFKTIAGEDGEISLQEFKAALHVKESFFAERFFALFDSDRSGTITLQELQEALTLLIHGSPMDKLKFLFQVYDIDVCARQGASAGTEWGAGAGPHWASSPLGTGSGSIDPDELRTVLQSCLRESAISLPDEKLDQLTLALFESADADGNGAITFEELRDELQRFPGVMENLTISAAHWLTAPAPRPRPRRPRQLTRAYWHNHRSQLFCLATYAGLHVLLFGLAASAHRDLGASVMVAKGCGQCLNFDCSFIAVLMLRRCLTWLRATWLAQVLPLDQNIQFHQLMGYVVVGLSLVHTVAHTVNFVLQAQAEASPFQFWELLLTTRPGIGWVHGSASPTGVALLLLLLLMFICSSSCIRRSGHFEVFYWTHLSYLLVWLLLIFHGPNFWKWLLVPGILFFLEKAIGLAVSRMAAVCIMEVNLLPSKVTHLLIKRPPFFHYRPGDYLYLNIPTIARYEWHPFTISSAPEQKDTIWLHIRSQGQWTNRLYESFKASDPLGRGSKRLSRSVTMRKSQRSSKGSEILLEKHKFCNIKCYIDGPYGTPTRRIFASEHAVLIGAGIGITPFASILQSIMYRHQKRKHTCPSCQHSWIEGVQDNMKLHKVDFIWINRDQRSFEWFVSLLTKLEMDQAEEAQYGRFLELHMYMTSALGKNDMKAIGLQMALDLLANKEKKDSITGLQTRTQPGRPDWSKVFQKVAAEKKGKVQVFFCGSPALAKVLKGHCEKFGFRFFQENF
Chain of NADPH oxidase 4 (Homo sapiens) (Q9NPH5 whole entry, looked up): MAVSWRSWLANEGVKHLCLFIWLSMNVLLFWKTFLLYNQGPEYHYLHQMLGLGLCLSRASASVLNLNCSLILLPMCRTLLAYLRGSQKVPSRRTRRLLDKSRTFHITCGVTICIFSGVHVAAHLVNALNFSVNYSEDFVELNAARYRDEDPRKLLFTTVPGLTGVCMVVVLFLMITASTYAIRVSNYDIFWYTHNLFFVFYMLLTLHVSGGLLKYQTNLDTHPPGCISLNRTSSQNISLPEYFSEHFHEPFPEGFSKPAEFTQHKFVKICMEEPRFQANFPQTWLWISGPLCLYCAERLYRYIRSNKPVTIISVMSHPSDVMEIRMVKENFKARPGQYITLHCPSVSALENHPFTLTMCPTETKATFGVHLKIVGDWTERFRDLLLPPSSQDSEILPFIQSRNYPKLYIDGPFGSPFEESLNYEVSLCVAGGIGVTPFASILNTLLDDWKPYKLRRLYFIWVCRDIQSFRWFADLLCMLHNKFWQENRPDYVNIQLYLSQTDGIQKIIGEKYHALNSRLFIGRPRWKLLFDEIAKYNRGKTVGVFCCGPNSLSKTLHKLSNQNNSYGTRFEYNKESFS
Chain of NADPH oxidase 2 (Homo sapiens) (P04839 whole entry, looked up): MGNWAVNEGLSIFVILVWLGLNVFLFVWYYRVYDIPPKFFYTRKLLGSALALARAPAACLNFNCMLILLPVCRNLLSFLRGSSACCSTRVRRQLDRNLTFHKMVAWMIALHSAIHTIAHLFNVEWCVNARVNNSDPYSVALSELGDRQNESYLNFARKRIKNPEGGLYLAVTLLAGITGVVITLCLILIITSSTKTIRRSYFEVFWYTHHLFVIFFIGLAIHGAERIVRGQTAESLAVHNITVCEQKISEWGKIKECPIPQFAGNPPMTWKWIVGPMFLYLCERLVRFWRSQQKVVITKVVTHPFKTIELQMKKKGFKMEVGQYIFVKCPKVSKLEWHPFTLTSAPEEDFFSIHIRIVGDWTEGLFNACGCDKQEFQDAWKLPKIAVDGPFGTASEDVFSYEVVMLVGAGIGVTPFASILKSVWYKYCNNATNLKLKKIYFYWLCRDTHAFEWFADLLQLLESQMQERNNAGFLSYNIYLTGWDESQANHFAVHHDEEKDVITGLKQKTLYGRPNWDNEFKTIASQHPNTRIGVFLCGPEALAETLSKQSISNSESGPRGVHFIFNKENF

Compound	z-score [1]	composite z-score [2]	z-score [3]	z-score [4]	z-score [5]	z-score [6]	z-score [7]	z-score [8]	z-score [9]	z-score [10]	z-score [11]	z-score [12]	z-score [13]	z-score [14]	z-score [15]	z-score [16]	z-score [17]	z-score [18]	z-score [19]	z-score [20]
CN1C(=O)C2C=CC(C(O)c3ccc([N+](=O)[O-])cc3)N(N3CCCCC3)C2C1=O (stereo not given)	-1.74 (inactive)	0.385	2.06 (inactive)	1.36 (inactive)	-0.0207 (inactive)	0.9 (inactive)	-0.919	0.114 (inactive)	-2.07 (inactive)	-1.12	-0.234	-0.69	-0.384	-0.324	-0.721	-1.24	-0.927 (inactive)	0.0849	0.134	-0.197 (inactive)
CCOC(=O)C[C@H]1[C@H](OC(=O)c2ccc(C(=O)c3ccccc3)cc2)[C@@H](NC(=O)c2ccc3ccccc3n2)c2cc(OCCCO)ccc2N1C(=O)c1ccccc1	-0.983 (inactive)	-0.0683	0.839 (inactive)	-0.136 (inactive)	-0.883 (inactive)	-0.232 (inactive)	-0.322	0.34 (inactive)	1.06 (inactive)	1.2	-0.851	0.824	0.376	-0.67	-0.705	1.11	-0.966 (inactive)	0.484	-0.318	0.154 (inactive)
CCOC(=O)C[C@H]1[C@H](OC(=O)c2ccc(C(=O)c3ccccc3)cc2)[C@@H](NC(=O)c2ccc3ccccc3c2)c2cc(OCCCO)ccc2N1C(=O)Cc1ccc(OC)cc1	0.739 (inactive)	0.138	6.12 (inactive)	0.448 (inactive)	0.337 (inactive)	0.184 (inactive)	0.742	-0.992 (inactive)	0.557 (inactive)	0.161	-0.0783	0.539	0.294	0.655	0.39	1.32	-0.808 (inactive)	-0.716	-0.51	0.0571 (inactive)
COCCOC(=O)N1C(=O)[C@@]2(c3cc(C#CCCO)ccc31)[C@H](C(=O)N1CCCCCCC1)[C@H]1C(=O)O[C@H](c3ccccc3)[C@H](c3ccccc3)N1[C@@H]2c1ccc(OCCO)cc1	0.712 (inactive)	2.45	7.78 (inactive)	1.37 (inactive)	-1.22 (inactive)	0.982 (inactive)	-0.215	0.931 (inactive)	0.94 (inactive)	0.603	0.338	1.74	0.155	-0.284	-1.54	-1.68	-1.47 (inactive)	-1.25	-1.02	0.76 (inactive)
CC(C)C(=C=CC[C@@H](O)c1ccc(OCCO)cc1)C[C@@H](O)COCc1ccccc1	1.45 (inactive)	0.0341	8.51 (active)	-0.15 (inactive)	0.776 (inactive)	-0.46 (inactive)	4.27	-2.13 (inactive)	-0.915 (inactive)	-2.41	2.2	1.46	1.2	-0.619	0.471	1.52	0.404 (inactive)	-0.147	-1.11	0.343 (inactive)
COc1ccc(CCNC(=O)[C@@]2(Sc3ccc(C)cc3)CC(=O)N(C(C)C)[C@@H]2c2ccc(CO)cc2I)cc1	-0.0322 (inactive)	-0.104	5.56 (inactive)	0.428 (inactive)	0.445 (inactive)	-0.135 (inactive)	0.394	0.446 (inactive)	-0.641 (inactive)	1.22	1.68	0.345	0.0217	-3.07	-2.32	0.529	-0.139 (inactive)	-0.686	-0.942	-0.192 (inactive)
CCCCC(CC)C(O)C1C=CC2C(=O)N(Cc3ccccc3)C(=O)C2N1n1cnnc1 (stereo not given)	-1.5 (inactive)	0.0903	0.218 (inactive)	0.0653 (inactive)	0.604 (inactive)	0.411 (inactive)	-0.908	-0.132 (inactive)	-0.476 (inactive)	-0.99	-0.682	-0.498	-0.391	-0.165	-0.208	-0.522	-1.48 (inactive)	0.447	0.533	-0.56 (inactive)

Reference: PubChem BioAssay
